Structures can show the parent of a compound that is named as a salt. ± gives the standard deviation of the averaged measurements.
How the values were obtained:
Assay in all cases: growth (OD600 after 10 h); higher = more growth (less inhibition)
[1] = tested on: E. coli TESEC Alr+ wild-type control; details: compound 0.1 mM; raw OD600 reference: median of DMSO wells 0.241, cell-free background 0.041
Protocol: (§1)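 TESEC Mtb Alr E. coli, or the Alr+ wild-type control, in 384-well plates with Prestwick library compounds at 0.1 mM and 1% DMSO, across arabinose induction levels of 1E3 to 1E7 nM. Growth is read as OD600 after 10 h at 37 °C in triplicate biological replicates.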

[2] = tested on: E. coli TESEC Mtb Alr; details: compound 0.1 mM
Protocol: as §1

[3] = tested on: E. coli TESEC Mtb Asd; details: compound 0.1 mM
Protocol: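 TESEC E. coli strains in which the native enzyme is deleted and replaced by arabinose-inducible Mtb Asd, DapB, CysH or TrpD, each grown in its selective medium. Strains were screened against the Prestwick library at 0.1 mM and 1% DMSO in 384-well format at low and high arabinose induction. Growth is read as OD600 after 10 h in triplicate.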

[4] = tested on: E. coli TESEC Alr+ wild-type control; details: compound 0.1 mM; raw OD600 reference: median of DMSO wells 0.49, cell-free background 0.052
Protocol: (§2)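 TESEC Mtb Alr E. coli (ΔaraC ΔtolC ΔentC Δalr ΔdadX, arabinose-inducible Mtb Alr) or the Alr+ wild-type control strain, grown in defined M9-fructose medium without D-alanine in 96-well plates with Prestwick library compounds at 0.1 mM and 1% DMSO. Low Alr induction is 0.1 µM arabinose and high induction is 10 mM arabinose.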

[5] = tested on: E. coli TESEC Mtb Alr; details: compound 0.1 mM; remark: listed apart in the source
Protocol: as §2

[6] = arabinose 1000 nM, raw OD600 reference: median of DMSO wells 0.294, cell-free background 0.041
[7] = arabinose 10000 nM, raw OD600 reference: median of DMSO wells 0.264, cell-free background 0.041
[8] = arabinose 100000 nM, raw OD600 reference: median of DMSO wells 0.201, cell-free background 0.041
[9] = arabinose 1000000 nM, raw OD600 reference: median of DMSO wells 0.193, cell-free background 0.041
[10] = arabinose 10000000 nM, raw OD600 reference: median of DMSO wells 0.146, cell-free background 0.041
[11] = arabinose induction (level): High, raw OD600 reference: median of DMSO wells 0.331, cell-free background 0.041
[12] = arabinose induction (level): Low, raw OD600 reference: median of DMSO wells 0.417, cell-free background 0.041
[13] = arabinose 100 nM, raw OD600 reference: median of DMSO wells 0.413, cell-free background 0.052
[14] = arabinose 10000000 nM, raw OD600 reference: median of DMSO wells […], cell-free background 0.052

Row | SMILES | growth [1] | growth [2, 6] | growth [2, 7] | growth [2, 8] | growth [2, 9] | growth [2, 10] | growth [3, 11] | growth [3, 12] | growth [4] | growth [5, 13] | growth [5, 14]
1 | COc1cc2ncnc(Nc3ccc(F)c(Cl)c3)c2cc1OCCCN1CCOCC1 [Gefitinib] | 0.206 ± 0.013 | 0.294 ± 0.019 | 0.24 ± 0.0039 | 0.198 ± 0.017 | 0.161 ± 0.0089 | 0.162 ± 0.0061 | 0.261 ± 0.026 | 0.454 ± 0.038 | 0.496 ± 0.03 | 0.284 ± 0.2 | 0.0533 ± 0.0025
2 | Cc1cccc(C)c1OCC(C)N (configuration not stated) [Mexiletine hydrochloride] | 0.225 ± 0.0049 | 0.276 ± 0.0054 | 0.262 ± 0.0058 | 0.223 ± 0.038 | 0.171 ± 0.0031 | 0.143 ± 0.0056 | 0.348 ± 0.076 | 0.397 ± 0.033 | 0.399 ± 0.005 | 0.4 ± 0.015 | 0.352 ± 0.015
3 | O=C1C(O)=C(O)C(=O)C(O)=C1O [Tetrahydroxy-1,4-quinone hydrate] | 0.231 ± 0.0052 | 0.29 ± 0.02 | 0.275 ± 0.0064 | 0.19 ± 0.018 | 0.1568 ± 0.0015 | 0.142 ± 0.0053 | 0.349 ± 0.089 | 0.427 ± 0.082 | 0.5 ± 0.021 | 0.399 ± 0.012 | 0.333 ± 0.0084
4 | Cc1ncc(C[n+]2csc(CCO)c2C)c(N)n1 [Thiamine hydrochloride] | 0.246 ± 0.0087 | 0.295 ± 0.0076 | 0.251 ± 0.0027 | 0.174 ± 0.014 | 0.185 ± 0.0064 | 0.129 ± 0.0017 | 0.354 ± 0.062 | 0.418 ± 0.062 | 0.451 ± 0.011 | 0.42 ± 0.0059 | 0.362 ± 0.02
5 | CN1CCOC(c2ccccc2)c2ccccc2C1 (configuration not stated) [Nefopam hydrochloride] | 0.218 ± 0.0081 | 0.294 ± 0.0068 | 0.263 ± 0.003 | 0.185 ± 0.012 | 0.157 ± 0.0087 | 0.157 ± 0.0035 | 0.187 ± 0.03 | 0.401 ± 0.045 | 0.543 ± 0.081 | 0.413 ± 0.014 | 0.327 ± 0.021
6 | N[C@@H](Cc1ccc(O)c(O)c1)C(=O)O [Levodopa] | 0.229 ± 0.0045 | 0.275 ± 0.015 | 0.267 ± 0.015 | 0.199 ± 0.028 | 0.178 ± 0.0063 | 0.138 ± 0.0042 | 0.383 ± 0.026 | 0.455 ± 0.0078 | 0.489 ± 0.052 | 0.413 ± 0.013 | 0.354 ± 0.018
7 | O=C1C(CC[S+]([O-])c2ccccc2)C(=O)N(c2ccccc2)N1c1ccccc1 (configuration not stated) [Sulfinpyrazone] | 0.167 ± 0.0026 | 0.244 ± 0.0079 | 0.241 ± 0.006 | 0.17 ± 0.01 | 0.151 ± 0.0048 | 0.146 ± 0.0031 | 0.26 ± 0.063 | 0.316 ± 0.087 | 0.542 ± 0.093 | 0.38 ± 0.0087 | 0.33 ± 0.011
8 | Cc1ccc(C(=O)c2cc(O)c(O)c([N+](=O)[O-])c2)cc1 [Tolcapone] | 0.04277 ± 0.00032 | 0.0471 ± 0.0057 | 0.04323 ± 0.00038 | 0.0445 ± 0.00061 | 0.04313 ± 0.00042 | 0.0485 ± 0.00089 | 0.0527 ± 0.0018 | 0.0521 ± 0.0091 | 0.065 ± 0.0022 | 0.0574 ± 0.0008 | 0.0554 ± 0.00035
9 | Cc1nc2n(c(=O)c1CCN1CCC(c3noc4cc(F)ccc34)CC1)CCCC2 [Risperidone] | 0.237 ± 0.0077 | 0.305 ± 0.007 | 0.269 ± 0.014 | 0.175 ± 0.016 | 0.18 ± 0.0097 | 0.146 ± 0.0055 | 0.183 ± 0.032 | 0.315 ± 0.073 | 0.47 ± 0.027 | 0.397 ± 0.014 | 0.305 ± 0.023
10 | Oc1c(Cl)cc(Cl)c(Cl)c1Cc1c(O)c(Cl)cc(Cl)c1Cl [Hexachlorophene] | 0.0444 ± 0.00067 | 0.04387 ± 0.00038 | 0.0445 ± 0.00086 | 0.04433 ± 0.00015 | 0.04387 ± 5.8e-05 | 0.0464 ± 0.0029 | 0.0582 ± 0.0021 | 0.0553 ± 0.004 | 0.05693 ± 0.00042 | 0.063 ± 0.0035 | 0.0602 ± 0.0016
11 | CC(=O)N[C@@H](CC(C)C)C(=O)O [N-Acetyl-L-leucine] | 0.243 ± 0.013 | 0.292 ± 0.016 | 0.259 ± 0.004 | 0.219 ± 0.0097 | 0.192 ± 0.0042 | 0.134 ± 0.0046 | 0.378 ± 0.077 | 0.476 ± 0.0098 | 0.637 ± 0.023 | 0.41 ± 0.013 | 0.349 ± 0.0042
12 | N=C(N)NC(=O)Cc1c(Cl)cccc1Cl [Guanfacine hydrochloride] | 0.241 ± 0.0058 | 0.287 ± 0.0063 | 0.26 ± 0.0052 | 0.236 ± 0.018 | 0.143 ± 0.0065 | 0.165 ± 0.0022 | 0.43 ± 0.13 | 0.444 ± 0.018 | 0.485 ± 0.018 | 0.406 ± 0.0086 | 0.329 ± 0.018
13 | CC(C)(Sc1cc(C(C)(C)C)c(O)c(C(C)(C)C)c1)Sc1cc(C(C)(C)C)c(O)c(C(C)(C)C)c1 [Probucol] | 0.248 ± 0.0044 | 0.298 ± 0.014 | 0.259 ± 0.0043 | 0.236 ± 0.028 | 0.172 ± 0.0035 | 0.173 ± 0.02 | 0.344 ± 0.1 | 0.408 ± 0.093 | 0.583 ± 0.039 | 0.407 ± 0.0098 | 0.366 ± 0.015
14 | Cc1onc(-c2ccccc2)c1C(=O)N[C@@H]1C(=O)N2[C@@H]1SC(C)(C)[C@@H]2C(=O)O [Oxacillin sodium] | 0.246 ± 0.017 | 0.298 ± 0.017 | 0.249 ± 0.012 | 0.198 ± 0.015 | 0.187 ± 0.0051 | 0.14 ± 0.0038 | 0.468 ± 0.036 | 0.477 ± 0.0063 | 0.492 ± 0.054 | 0.421 ± 0.0073 | 0.362 ± 0.0089
15 | C[C@]12CCC(=O)C=C1CC[C@@H]1[C@@H]2C(=O)C[C@@]2(C)[C@H]1CC[C@]2(O)C(=O)CO [Cortisone] | 0.216 ± 0.0023 | 0.278 ± 0.0049 | 0.237 ± 0.014 | 0.176 ± 0.011 | 0.1797 ± 0.00035 | 0.128 ± 0.0041 | 0.396 ± 0.078 | 0.445 ± 0.041 | 0.46 ± 0.066 | 0.41 ± 0.0069 | 0.336 ± 0.0035
16 | C#CCN[C@@H]1CCc2ccccc21 [Rasagiline] | 0.224 ± 0.0077 | 0.281 ± 0.012 | 0.263 ± 0.011 | 0.19 ± 0.011 | 0.194 ± 0.023 | 0.142 ± 0.0024 | 0.245 ± 0.065 | 0.342 ± 0.075 | 0.547 ± 0.014 | 0.421 ± 0.011 | 0.322 ± 0.0094
17 | CCC(=O)[C@@]1(C)[C@H](C)C[C@H]2[C@@H]3CCC4=CC(=O)C=C[C@]4(C)[C@H]3[C@@H](O)C[C@@]21C [Rimexolone] | 0.216 ± 0.0076 | 0.275 ± 0.019 | 0.248 ± 0.0084 | 0.139 ± 0.005 | 0.148 ± 0.0067 | 0.132 ± 0.0029 | 0.203 ± 0.03 | 0.41 ± 0.047 | 0.459 ± 0.021 | 0.414 ± 0.019 | 0.365 ± 0.038

Source: the supplement of paper PMC9262897, “Low-cost anti-mycobacterial drug discovery using engineered E. coli” (Nature Communications, 2022)
